This note sets out measurements from PubChem BioAssay AID547 (Emory University Molecular Libraries Screening Center, 2006).

Each structure is given as a SMILES string. About 10 (0.8%) of roughly 1,300 compounds were called active. The rule behind the calls is not given here. The list comes from a sample in which actives are over-represented; it also holds similar structures and randomly drawn compounds.

For this assay, the target named is Chaperone protein DnaK (Escherichia coli (strain K12)) (UniProt P0A6Y8). The experiment in a line: E. coli DnaK chaperone inhibitors, primary screen, luminescence, E. coli K12 (AID 547).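 Note: tested at 10 µM.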 The following applies: DnaK chaperone assay, luminescence read-out; active compounds read low.
As for `Nn1nnc2ccccc21`, the luminescence was 2.9e+06 cps (inactive).

As to `CC(C)NCC(O)c1ccc(NS(C)(=O)=O)cc1` (stereo not given), the luminescence was 2.3e+06 cps (inactive). With `COc1cccc(-c2cc(=O)c3ccccc3o2)c1N` the figure was 2.2e+06 cps (inactive); with `COc1cc(C(O)CO)ccc1O` (stereo not given), 2.8e+06 cps (inactive); with `COc1ccc(/C=C/C(=O)Nc2ccccc2C(=O)O)cc1OC`, 1.6e+06 cps (active). With `CC[N+](C)(C)Cc1ccccc1Br` the figure was 2.5e+06 cps (inactive); with `O=C(O)CNC(=O)C(CS)Cc1ccccc1` (stereo not given), 2.3e+06 cps (inactive). Under `COc1ccccc1N1CCN(CCCCNS(=O)(=O)c2cccc3c(N(C)C)cccc23)CC1` stands 2.1e+06 cps (inactive); under `O=C(O)/C=C/c1cnc[nH]1`, 2.2e+06 cps (inactive).

For the molecule `Nc1ccc(CCNc2ncnc3c2ncn3C2OC(CO)C(O)C2O)cc1` (stereo not given), the luminescence is 2.9e+06 cps (inactive). With `CCCCCCCC/C=C\CCCCCCCC(=O)NCCc1ccc(O)c(O)c1` the figure was 1.5e+06 cps (active). Turning to `CCN(CC)CCCC(C)Nc1c2ccc(Cl)cc2nc2ccc(OC)cc12` (stereo not given), the luminescence is 2.3e+06 cps (inactive). Under `CC(C)(C)NCC(O)COc1nsnc1N1CCOCC1` (stereo not given) stands 2.3e+06 cps (inactive); under `OCc1ccc(-c2nn(Cc3ccccc3)c3ccccc23)o1`, 2.1e+06 cps (inactive). Take `O=c1[nH]c2cc(C(F)(F)F)ccc2n1-c1cc(C(F)(F)F)ccc1O`: the luminescence is 2.6e+06 cps (inactive). Under `Fc1ccc(C(OCCCc2cnc[nH]2)c2ccc(F)cc2)cc1` stands 2.6e+06 cps (inactive); under `N[C@@H](Cc1cnc[nH]1)C(=O)O`, 2.9e+06 cps (inactive). With `O=C1NC(O)=NC1(c1ccccc1)c1ccccc1` the figure was 2.6e+06 cps (inactive); with `NC(=O)N1c2ccccc2C=Cc2ccccc21`, 2.7e+06 cps (inactive).

On to `Cc1nc2n(c(=O)c1CCN1CCC(c3noc4cc(F)ccc34)CC1)CCCC2`, for which the luminescence was 2.6e+06 cps (inactive). With `CN(C)c1nc(N(C)C)nc(N(C)C)n1` the figure was 2.4e+06 cps (inactive); with `CCCCCCCCCC[Si](C)(C)CCC(=O)NC(Cc1ccc(C)cc1)c1ccccc1` (stereo not given), 2.8e+06 cps (inactive). Under `Cc1cc(N)c2ccccc2[n+]1CCCCCCCCCCCCCC[n+]1c(C)cc(N)c2ccccc21` stands 3e+06 cps (inactive). Under `Clc1ccc2c(c1)C(N1CCNCC1)=Nc1ccccc1O2` stands 3.1e+06 cps (inactive).

For the molecule `NCCCCCC(=O)O`, the luminescence is 2.3e+06 cps (inactive). Under `NC1(C(=O)O)CCc2cc(C(=O)O)ccc21` (stereo not given) stands 2.8e+06 cps (inactive). As for `Cn1c(=O)[nH]c2ncn(C)c2c1=O`, the luminescence is 2.8e+06 cps (inactive). With `CCCCOc1cc(CC2CNC(=O)N2)ccc1OC` (stereo not given), the luminescence is 2.5e+06 cps (inactive). Under `CC(C)Cn1c(=O)n(C)c(=O)c2[nH]cnc21` stands 2.1e+06 cps (inactive); under `COc1cc([C@@H]2c3cc4c(cc3[C@H](O)C3COC(=O)[C@@H]32)OCO4)cc(OC)c1OC` (stereo not given in full), 2.6e+06 cps (inactive); under `O=C(O)C1=CC(=C(c2ccc(O)c(C(=O)O)c2)c2ccc(O)c(C(=O)O)c2)C=CC1=O`, 1.2e+06 cps (active).

For `CC1C(=O)N(C)C(=O)c2nc[nH]c21` (stereo not given), the luminescence was 2.4e+06 cps (inactive). As to `COCc1nc2c([nH]1)c(=O)n(C)c(=O)n2CC(C)C`, the luminescence is 2.7e+06 cps (inactive). With `CCCCCCCCCCCCCCCCCC(=O)NCC(COP(=O)([O-])OCC[N+](C)(C)C)OCC` (stereo not given) the figure was 2.8e+06 cps (inactive); with `CCSC(N)=Nc1ccc(C(F)(F)F)cc1`, 2.3e+06 cps (inactive). With `OC[C@H]1O[C@@H](n2cnc3c(NCCc4ccccc4)ncnc32)C(O)[C@H]1O` (stereo not given in full) the figure was 2.2e+06 cps (inactive). With `Oc1ccc(O)cc1` the figure was 2.9e+06 cps (inactive). On to `C#C[C@]1(O)CC[C@H]2[C@@H]3CCC4=Cc5oncc5CC4(C)[C@H]3CCC21C` (stereo not given in full), for which the luminescence was 3e+06 cps (inactive). Under `CC(N)(Cc1ccc(O)c(O)c1)C(=O)O` (stereo not given) stands 2.3e+06 cps (inactive).

As for `CCN1CCc2nc(N)oc2CC1`, the luminescence is 2.6e+06 cps (inactive). With `Nc1ccc(N2C(=O)c3ccccc3C2=O)c(Cl)c1` the figure was 2.7e+06 cps (inactive); with `Brc1ccc([C@H]2CN3CCSC3=N2)cc1`, 2.2e+06 cps (inactive). With `Cc1ccccc1N1CCN(S(=O)(=O)C[C@]23CCC(CC2NC(=O)[C@@H](N)CCS(C)(=O)=O)C3(C)C)CC1` (stereo not given in full) the figure was 2.6e+06 cps (inactive); with `O=C(O)c1ccccc1Nc1ccccc1`, 2.2e+06 cps (inactive); with `NC[C@H](O)c1ccc(O)c(O)c1`, 2.6e+06 cps (inactive).

Regarding `CC(N)C1CCC(C(=O)Nc2ccncc2)CC1` (stereo not given), the luminescence was 2.8e+06 cps (inactive). Under `O=c1cc(O)cc(/C=C/c2ccc(O)c(O)c2)o1` stands 2.5e+06 cps (inactive); under `CN(C)C/C=C(/c1ccc(Br)cc1)c1cccnc1`, 1.8e+06 cps (inactive).

Regarding `C[C@]12CCC(=O)C=C1CC[C@@H]1[C@@H]2C(=O)C[C@@]2(C)[C@H]1CC[C@]2(O)C(=O)CO`, the luminescence is 2.3e+06 cps (inactive). With `OCC1NC[C@@H](O)C(O)[C@@H]1O` (stereo not given in full) the figure was 2.4e+06 cps (inactive); with `Cn1cnc2c(NC3CCCC3)ncnc21`, 2.5e+06 cps (inactive); with `O=C(CCc1ccc(O)cc1)c1c(O)cc(O)cc1O`, 2.4e+06 cps (inactive). Under `CN1CCc2cc(NC(=O)Nc3cccnc3)ccc21` stands 2.6e+06 cps (inactive); under `CCC1(O)CC2CN(CCc3c([nH]c4ccccc34)[C@@](C(=O)OC)(c3cc4c(cc3OC)N(C)C3[C@]45CCN4CC=C[C@@](CC)([C@@H](OC(C)=O)[C@]3(O)C(=O)OC)[C@H]45)C2)C1` (stereo not given in full), 2.4e+06 cps (inactive); under `O=C(O)c1cc2cc(Cc3cccnc3)ccc2o1`, 3.2e+06 cps (inactive). With `O=c1onc2cnc3ccccc3n12` the figure was 2.2e+06 cps (inactive); with `O=c1ccc2c(OCCCCc3ccccc3)c3ccoc3cc2o1`, 2.8e+06 cps (inactive); with `C[C@H](CS)C(=O)N1CCC[C@H]1C(=O)O`, 2.6e+06 cps (inactive). For the molecule `CC(COc1ccc(/C=C/c2ccccc2)cc1)[N+](C)(C)C` (stereo not given), the luminescence is 2.1e+06 cps (inactive).

As to `NC12CC3CC(CC(C3)C1)C2`, the luminescence was 2.3e+06 cps (inactive). `OCCN1CCN(CCCN2c3ccccc3Sc3ccc(C(F)(F)F)cc32)CC1`: the luminescence is 2.6e+06 cps (inactive). Regarding `NCCCCCCCCCCN`, the luminescence was 2.6e+06 cps (inactive). With `O=c1[nH]c2cc([N+](=O)[O-])c([N+](=O)[O-])cc2[nH]c1=O` the figure was 3e+06 cps (inactive); with `CCCCCCCCCCCCCCCCCC(=O)OC(CC(=O)O)C[N+](C)(C)C` (stereo not given), 2.5e+06 cps (inactive); with `CC(=O)N[C@@H](Cc1c[nH]c2ccccc12)C(=O)OCc1cc(C(F)(F)F)cc(C(F)(F)F)c1`, 2.8e+06 cps (inactive). With `O=C(O)c1cc(=O)c2ccc(Cl)cc2[nH]1` the figure was 2.8e+06 cps (inactive); with `Cc1cn([C@H]2C[C@@H](N=[N+]=[N-])[C@@H](CO)O2)c(=O)[nH]c1=O`, 2.8e+06 cps (inactive); with `CN(C)c1cc2c(Nc3ccc4c(cnn4Cc4ccccc4)c3)ncnc2cn1`, 3e+06 cps (inactive).

For the molecule `NC(C(=O)N[C@@H]1C(=O)N2C(C(=O)O)=C(Cl)CS[C@H]12)c1ccccc1` (stereo not given in full), the luminescence was 2.8e+06 cps (inactive). With `C=C[C@H]1CN2CCC1C[C@@H]2[C@@H](O)c1ccnc2ccc(OC)cc12` (stereo not given in full) the figure was 2.3e+06 cps (inactive); with `O=C(O)c1cc([N+](=O)[O-])ccc1NCCCc1ccccc1`, 2.6e+06 cps (inactive). Under `N[C@@H](CC(=O)O)C(=O)O` stands 2.4e+06 cps (inactive); under `Fc1ccc([C@@H]2CCNC[C@H]2COc2ccc3c(c2)OCO3)cc1`, 2.9e+06 cps (inactive). With `O=C(OCCN1CCCCC1)c1c[nH]c2ccccc12` the figure was 2.9e+06 cps (inactive). As to `O=C(O)C1=CCCNC1`, the luminescence is 2.8e+06 cps (inactive). With `CNC(=O)[C@H]1O[C@@H](n2cnc3c(NCc4ccc(N)cc4)ncnc32)C(O)[C@H]1O` (stereo not given in full) the figure was 2.7e+06 cps (inactive); with `O=C(Nc1ccc([N+](=O)[O-])cc1Cl)c1cc(Cl)ccc1O`, 1.7e+06 cps (active); with `C[C@H](Cc1ccc(O)c(O)c1)[C@@H](C)Cc1ccc(O)c(O)c1`, 2e+06 cps (inactive). With `NCC(O)C1CCCCCCC1` (stereo not given) the figure was 2.9e+06 cps (inactive); with `CCCCS(=N)(=O)CCC(N)C(=O)O` (stereo not given), 1.9e+06 cps (inactive); with `COc1ccc(CCN(C)CCCC(C#N)(c2cc(OC)c(OC)c(OC)c2)C(C)C)cc1OC` (stereo not given), 2.5e+06 cps (inactive).

As to `N.N.N.N.N.N.N.N.N.N.N.N.N.N.O.O.[Cl-].[Cl-].[Cl-].[Cl-].[Cl-].[Cl-].[Ru+4].[Ru+5].[Ru+5]`, the luminescence was 2.1e+06 cps (inactive). Under `N[C@@H](CCC(=O)N[C@H](CSN=O)C(=O)NCC(=O)O)C(=O)O` stands 2.5e+06 cps (inactive); under `CN1CCCC1CCOC(C)(c1ccccc1)c1ccc(Cl)cc1` (stereo not given), 2.5e+06 cps (inactive).

Take `CCn1c(=O)[nH]c2cc(Cl)c(Cl)cc21`: the luminescence is 3.1e+06 cps (inactive).
